Here are results for 20 compounds from PubChem BioAssay (NCI).

The nature of assay [1]: NCI Yeast Anticancer Drug Screen. Data for the rad50 strain (AID 155).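 Further: 0% = growth of vehicle-only cultures of the same strain.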 Particulars: S. cerevisiae rad50 strain growth inhibition; at 50.0 µM; stronger effect = higher value. In outline: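 Cells are treated with compound, grown, and their growth is then scored against vehicle-only cultures of the same repair-deficient yeast strain.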
Assay [2] in a line: NCI Yeast Anticancer Drug Screen. Data for the mec2-1 strain (AID 157). As to conditions: S. cerevisiae mec2-1 strain, at 50.0 µM, stronger effect = higher value. Put shortly: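 Yeast mec2-1 mutant treated with compound. Readout: growth inhibition vs vehicle controls.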
The nature of assay [3]: NCI Yeast Anticancer Drug Screen. Data for the sgs1 mgt1 strain (AID 161).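 Further: 0% = growth of cultures given vehicle only.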 As to conditions: S. cerevisiae sgs1 mgt1 strain, at 50.0 µM, stronger effect = higher value. In outline:
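Genetically altered yeast, compound exposure, growth inhibition relative to vehicle.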

A short description of assay [4]: NCI Yeast Anticancer Drug Screen. Data for the cln2 rad14 strain (AID 165).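 Further: 0% = growth equal to vehicle treated cultures.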 As to conditions: S. cerevisiae cln2 rad14 strain, at 50.0 µM, stronger effect = higher value. Put shortly: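 cln2 rad14 yeast strain; compound exposure; growth inhibition read vs vehicle controls.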
A short description of assay [5]: NCI Yeast Anticancer Drug Screen. Data for the bub3 strain (AID 167). As to conditions: S. cerevisiae bub3 mutant strain, at 50.0 µM, stronger effect = higher value. Put shortly: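 Part of a panel of yeast mutants defective in DNA damage repair or cell cycle regulation. Each strain is grown with compound, and inhibition is calculated relative to solvent-treated cultures.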

Assay [6] is described as follows: NCI Yeast Anticancer Drug Screen. Data for the mlh1 rad18 strain (AID 175). As to conditions: S. cerevisiae mlh1 rad18 strain growth inhibition; at 50.0 µM; stronger effect = higher value. In outline:
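Yeast w/ defined DNA-repair lesions; compound exposure; growth vs vehicle controls → % inhibition.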

About 79,000 compounds went through this panel and 15% of them were active in at least one assay; those are over-represented in the sample as a whole. Unmarked numbers belong to inactive results. The source made the active and inactive calls. No stated cut-off is given here; in the data, active means growth inhibition above about 70%; inactive means the rest. Where a SMILES comes first, the peptide text is derived from it. [ ]: non-standard residue; d: D form. Hiv = CC(C)[C@H](O)C(=O)O

`CCSC(=S)S(=O)(=O)c1ccc(C)cc1`: the growth inhibition in assay [1] is 90.4% (active); in assay [2], 93.1% (active); in assay [3], 89.5% (active); in assay [4], 90.5% (active); in assay [5], 84.2% (active); in assay [6], 92.3% (active).

As to `O=C(c1c(F)c(F)c(F)c(F)c1F)n1c(=O)[nH]c2ccccc21`, the growth inhibition in assay [1] is -18.2%; in assay [2], 13.2%; in assay [3], -10.2%; in assay [4], -12.1%; in assay [5], 23.3%; in assay [6], -27.4%.

In the case of `CCOC(=O)NC(=O)c1cn(CCCOC(=O)CCCCCCCCCCC(=O)OCCCn2cc(C(=O)NC(=O)OCC)c(=O)[nH]c2=O)c(=O)[nH]c1=O`, the growth inhibition is -28.5% in assay [1]; -24.2% in assay [2]; -12.4% in assay [3]; 18.6% in assay [4]; -0.95% in assay [5]; -18.9% in assay [6].

Regarding `N#CCc1c(-c2ccccn2)[nH]c2ccccc12`, the growth inhibition in assay [1] is 9.25%; in assay [2], 1.35%; in assay [3], -3%; in assay [4], 18.8%; in assay [5] it was -11.2%; in assay [6], 12%.

Turning to `O=C(Nc1nc2ncn(CCNCCn3cnc4nc(NC(=O)c5ccccc5)[nH]c(=O)c43)c2c(=O)[nH]1)c1ccccc1`, the growth inhibition is -10.2% in assay [1]; 14.1% in assay [2]; 17.5% in assay [3]; 25.9% in assay [4]; 16.8% in assay [5]; 17% in assay [6].

Regarding `CC(=O)NC1C(OCc2ccccc2)OC(CO)C(O)C1OC(C)C(=O)NC(C)C(=O)N[C@@H](CCC(=O)OCCCNC1c2ccccc2Nc2cccc([N+](=O)[O-])c21)C(N)=O` (stereo not given in full), the growth inhibition in assay [1] is 63.4%; in assay [2], 82.7% (active); in assay [3] it was 78.2% (active); in assay [4] it was 83.5% (active); in assay [5], 11.7%; in assay [6], 77.8% (active).

As for `CC(C)OP(=O)(CCC(=O)C1(O)CCC2C3CCC4=CC(=O)CCC4(C)C3CCC21C)OC(C)C` (stereo not given), the growth inhibition in assay [1] was 11.4%; in assay [2] it was 4.25%; in assay [3], 10.3%; in assay [4], 3.25%; in assay [5] it was 0.65%; in assay [6], -8.6%.

For `COc1ccc2nc(NC(=O)C(=O)NNC(=O)c3ccncc3)sc2c1`, the growth inhibition was -24.5% in assay [1]; -24% in assay [2]; -10.1% in assay [3]; 21.1% in assay [4]; -22.9% in assay [5]; -14.7% in assay [6].

As to `Nc1nnc(-c2cccc(-c3nnc(N)o3)c2)o1`, the growth inhibition in assay [1] was -13.5%; in assay [2], -24.6%; in assay [3], -9.8%; in assay [4], -41.4%; in assay [5] it was -6.5%; in assay [6], -15.1%.

Take `C=C(C)C#CCN(CCO)C(C)C`: the growth inhibition in assay [1] was -7.45%; in assay [2] it was -30.3%; in assay [3], -12.9%; in assay [4], 9.2%; in assay [5], -19.4%; in assay [6], 4.75%.

As for `O=C(CSc1nc(-c2ccccc2)c(-c2ccccc2)[nH]1)NNC(=S)Nc1ccccc1`, the growth inhibition in assay [1] was 6.45%; in assay [2], 0.5%; in assay [3], -7.15%; in assay [4] it was -26.3%; in assay [5], 54.5%; in assay [6], 3%.

Turning to `CN(C)N=Nc1ccc(Cl)cc1C(=O)O`, the growth inhibition in assay [1] is 14.8%; in assay [2], 12.3%; in assay [3], 20.7%; in assay [4], 2.2%; in assay [5], 17.9%; in assay [6] it was 41%.

For the compound `CC(C)[C@@H]1OC(=O)[C@@H](C)NC(=O)[C@@H]2CCCN2C1=O` (cyclo([Hiv]-Pro-[dA])), the growth inhibition in assay [1] is -38.2%; in assay [2], -6.75%; in assay [3] it was -15.1%; in assay [4] it was 5.95%; in assay [5], -22.6%; in assay [6] it was -16.4%.

On to `O=c1oc(-c2ccccc2)nc2c1CCCS2`, for which the growth inhibition was -1.2% in assay [1]; -0.95% in assay [2]; -5.65% in assay [3]; 1.85% in assay [4]; -8.25% in assay [5]; -3.05% in assay [6].

`O=C1c2scnc2-c2nccc3c2c1nc1ccccc13`: the growth inhibition in assay [1] is 60.3%; in assay [2], 75.5% (active); in assay [3], 66.8%; in assay [4], 53.2%; in assay [5], 80.9% (active); in assay [6], 74.9% (active).

As to `CCCCOc1cc(C(=O)O)ccc1[N+](=O)[O-]`, the growth inhibition in assay [1] is -10.7%; in assay [2], -19.4%; in assay [3], -10.3%; in assay [4], -5.75%; in assay [5], -19.2%; in assay [6], -3.1%.

On to `CC/C(=N/NC(=O)NN)c1ccc(Cl)cc1`, for which the growth inhibition in assay [1] is -2.2%; in assay [2] it was 14.3%; in assay [3], -1.2%; in assay [4], -1.8%; in assay [5], 22.6%; in assay [6], 17.6%.

For the compound `O=S(=O)(N/N=C/c1ccncc1)c1ccccc1`, the growth inhibition is 39.4% in assay [1]; 16.9% in assay [2]; 60.5% in assay [3]; 41.1% in assay [4]; 34.5% in assay [5]; 50.5% in assay [6].

As for `O=C1C2C(C(=O)N1c1ccccc1)C1([N+](=O)[O-])C=C3c4ccccc4N(C(=O)c4ccccc4)C32C2C(=O)N(c3ccccc3)C(=O)C21` (stereo not given), the growth inhibition in assay [1] was -24.9%; in assay [2], 12.8%; in assay [3] it was -15.4%; in assay [4], 36.3%; in assay [5], -6.35%; in assay [6], -4.9%.

Turning to `COc1ccccc1/C=N/N1C(=O)C2C3C=CC(O3)C2C1=O` (stereo not given), the growth inhibition in assay [1] is 2.35%; in assay [2], 9.8%; in assay [3] it was 0.1%; in assay [4] it was 0.15%; in assay [5], 3.45%; in assay [6] it was 14.5%.
